Measured values published in the supplement of paper PMC12669032.
Unmarked numbers belong to inactive results.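 How the source made its calls: active = AUC reduced over 20% with Padj below 0.05 in at least 2 of 3 replicates; inactive = otherwise.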

system: Roseburia intestinalis; test: growth AUC relative to DMSO control (median of replicates) (fraction); higher = more growth (less inhibition), active = hit call of the paper; conditions: 20 µM; 24 h
In short: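 Hourly OD600 readings over 24 h tracked anaerobic gut bacterial monocultures grown at 37 °C in mGAM from OD600 0.05 with 20 µM compound (1% DMSO). After the minimum OD was set to 0, area under the growth curve was normalised to the plate median of solvent-only wells, or to row and column medians on the industrial chemical plate. Values are medians of three biological replicates grown on separate days.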

SMILES	growth AUC
CCOc1ccc(NC(=O)OC(C)C)cc1OCC	1
Cc1cc(CC(C)CC(C)(C)C)n(O)c(=O)c1.NCCO (centres undefined)	0.995
CC(=O)Nc1cc(NS(=O)(=O)C(F)(F)F)c(C)cc1C	1.02
O=C(O)CCCc1c[nH]c2ccccc12	0.96
CC(=O)CC(c1ccccc1)c1c(O)c2ccccc2oc1=O (centres undefined)	0.952
CCc1cccc(C)c1N(C(=O)CS(=O)(=O)[O-])C(C)COC.[Na+] (centres undefined)	0.925
CCOC(=O)CSc1nc(C(C)(C)C)nn1C(=O)N(C)C	0.913
CO/N=C(/C(=O)O)c1ccccc1CO/N=C(\C)c1cccc(C(F)(F)F)c1	1.01
Clc1ccc(Sc2cc(Cl)c(Cl)cc2Cl)cc1	0.937
CS(=O)(=O)c1ccc(C(=O)O)c(N)c1	1.07
CC(C)(c1cc(Br)c(O)c(Br)c1)c1cc(Br)c(O)c(Br)c1	0.0954 (active)
N#Cc1ccc(CC(=NNC(=O)Nc2ccc(OC(F)(F)F)cc2)c2cccc(C(F)(F)F)c2)cc1 (mixture of isomers)	0.954
Clc1ccc(CSc2ccc(Cl)cc2)cc1	0.965
COC(=O)CSc1cc(N=c2sc(=O)n3n2CCCC3)c(F)cc1Cl	0.971
COc1ccc(Oc2ccc(NC(=O)N(C)C)cc2)cc1	0.99
Nc1cccc(O)c1	0.989
COC(=O)c1ccc(I)cc1S(=O)(=O)[N-]C(=O)Nc1nc(C)nc(OC)n1.[Na+]	0.934
COC1CCC2(CC1)NC(=O)C(O)(c1cc(C)ccc1C)C2=O (centres undefined)	1.01
CC(C)OC(=O)c1cc(C(=O)OC(C)C)cc([N+](=O)[O-])c1	0.974
CCNc1nc(NC(C)(C)C)nc(OC)n1	1.05

SMILES	growth AUC
C=O	1.1
COC(=O)c1cccc(C)c1S(=O)(=O)NC(=O)Nc1nc(OCC(F)(F)F)nc(N(C)C)n1	0.984
CCOC(=O)c1ccc(O)cc1	0.888
c1ccc2c(c1)ccc1ccccc12	0.993
Clc1ccc(C(c2ccccc2Cl)C(Cl)Cl)cc1 (centres undefined)	0.911
Cc1c(Br)c2ccc(F)cc2n1S(=O)(=O)c1ncn(S(=O)(=O)N(C)C)n1	1.06
c1ccc(CNc2ncnc3nc[nH]c23)cc1	0.962
NC(=O)c1c(Cl)cccc1Cl	0.906
COC(=O)c1c(Cl)ccc(Cl)c1OC	0.982
CCCCCCCC/C=C\CCCCCCCCCCCCC	1.07
c1ccc2[nH]c(-c3cscn3)nc2c1	0.998
Nc1ccc(S(=O)(=O)Nc2cnc3ccccc3n2)cc1	0.991
C=CCO/N=C(\CCC)C1=C([O-])CC(C)(C)C(C(=O)OC)C1=O.[Na+] (centres undefined)	0.982
O=S(=O)(Oc1ccc(Cl)cc1)c1ccccc1	0.988
COc1cccc(N(C)C(=S)Oc2cccc(C(C)(C)C)c2)n1	0.984
Cc1cc(C)cc(OCC(C)Nc2nc(N)nc(C(C)(C)F)n2)c1 (centres undefined)	0.971
CCc1cccc(CC)c1N(COC)C(=O)C(=O)O	1
O=C(O)COc1ccc(Cl)c2cccnc12	0.963
COC1CCC2(CC1)NC(=O)C(c1cc(C)ccc1C)=C2O (centres undefined)	0.986
